Source: PubChem BioAssay (National Center for Advancing Translational Sciences (NCATS))
ERK AVP block: blocks ERK signaling stimulated by vasopressin. HEK293-V1b, vasopressin-stimulated pERK AlphaScreen. hit rate 0.99% among 72,000. AID 995. Potency, µM (top dose mostly 57.5 µM), without a hit: at the top dose activity, negative = inhibition, usual class: inhibitors; note: % is set by controls: 0 for no effect and ±100 for the full control effect; nearly all actives have a fitted effect of over 55% in size
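HEK293 cells stably expressing V1b receptor, preincubated 30 min at 37 °C with compound, then stimulated 5 min with 25 nM vasopressin. Phospho-ERK by AlphaScreen SureFire after 5 h RT; normalized to DMSO and vasopressin; AC50 by Hill fit.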
Tau fil binding: tau filament binding. P10636. Potency, µM (doses to about 57.1 µM), inactives show top-dose activity change, negative = inhibition. hit rate 2% among 71,000. recombinant tau filaments, thioflavin S fluorescence, 15 h; filaments grown with octadecylsulfate alongside compound;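 note: % is set by controls: 0 for no effect and ±100 for the full control effect; actives lower thioflavin S fluorescence by blocking filaments or displacing dye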
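His-tagged recombinant human tau (exons 2, 3 and 10 included), 1 uM, was induced to fibrillize by 30 uM sodium octadecylsulfate with compound present. After 15 h at 37 C, thioflavine S fluorescence (ex 450, em 510 nm) was read.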
CRE Fsk mod: modulators of forskolin-stimulated CRE signaling in CHO cells | AID 662 | hit rate 2.5% among 71,000 | CHO CRE-bla reporter (cAMP response element driving beta-lactamase), forskolin EC10, beta-lactamase ratio | Potency, µM (titrated, usually from 38.2 µM), for inactives: top-dose activity change, negative = inhibition, usual class: activators; active = well fitted activation curve with a large enough effect in the signal ratio, with a control signal flat, not every such curve was filed as active; inconclusive = small, poorly fitted or top-dose-only effect, or effect the other way, or a change in a side signal; the % refers to the signal ratio; note: % of control where 0% means no effect
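Cells were plated overnight at 37 °C, exposed to compound titrations plus EC10 NKH 477 for 3 h, then given CCF4 dye for 2 h at room temperature. Blue/green (460/530 nm) ratio was converted to %Activity and AC50 values calculated.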
TSHR ag: activates the human thyroid stimulating hormone receptor; HEK293-CNG-TSHR cells (CNG channel as cAMP sensor), membrane potential dye, cAMP; Potency, µM (series often up to 57.1 µM), for inactives: at the highest dose activation, usual class: activators; hit rate 0.48% among 73,000; active = well fitted activation curve with a large enough effect in the main read-out, with a control signal flat, not every such curve was filed as active; inconclusive = small, poorly fitted or top-dose-only effect, or a change in a side signal; inactive = no such curve, though single readings can be large or run the other way; % of control where 0% means no effect;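 note: the control signal comes from parental cells without the receptor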
Target sequence (P16473 whole entry, looked up): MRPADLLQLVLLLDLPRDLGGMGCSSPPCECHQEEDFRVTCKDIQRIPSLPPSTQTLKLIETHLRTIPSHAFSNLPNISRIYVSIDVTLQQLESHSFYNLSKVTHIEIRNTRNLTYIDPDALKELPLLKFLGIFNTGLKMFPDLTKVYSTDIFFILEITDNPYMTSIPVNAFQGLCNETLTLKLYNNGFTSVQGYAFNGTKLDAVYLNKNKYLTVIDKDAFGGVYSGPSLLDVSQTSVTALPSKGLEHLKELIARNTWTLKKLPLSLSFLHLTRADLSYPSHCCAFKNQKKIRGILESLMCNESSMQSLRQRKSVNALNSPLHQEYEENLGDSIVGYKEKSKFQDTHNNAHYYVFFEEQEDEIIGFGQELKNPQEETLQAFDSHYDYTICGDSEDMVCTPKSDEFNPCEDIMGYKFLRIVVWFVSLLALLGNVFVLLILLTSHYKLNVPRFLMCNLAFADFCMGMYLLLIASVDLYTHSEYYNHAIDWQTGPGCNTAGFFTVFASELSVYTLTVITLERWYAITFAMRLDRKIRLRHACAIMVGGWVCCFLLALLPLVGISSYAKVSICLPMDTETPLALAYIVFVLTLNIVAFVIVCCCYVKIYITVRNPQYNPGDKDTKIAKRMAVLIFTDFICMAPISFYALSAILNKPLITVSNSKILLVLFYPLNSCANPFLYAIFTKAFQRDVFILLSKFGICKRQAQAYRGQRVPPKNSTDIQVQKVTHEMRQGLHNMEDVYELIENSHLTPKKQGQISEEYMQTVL
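HEK 293 cells stably expressing TSHR and a modified CNG channel, with CNG-only parental cells as counterscreen, were preloaded 60 min at room temperature with membrane potential dye containing 100 uM RO 20-1724. Compound exposure was 30 min, and depolarization was read as fluorescence at 590 nm.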
HEK293 cAMP cs: parental HEK293 cAMP activation (counter-screen); Potency, µM (highest dose often 57.1 µM), inactives show top-dose activation, usual class: activators; parental HEK293 CNG cAMP sensor, membrane potential fluorescence; hit rate 2.5% among 73,000; AID 938; note: % of control where 0% means no effect; nearly all actives have a fitted effect of over 55% in size
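Counterscreen for endogenous-receptor signalling: CNG-channel HEK 293 cells report cAMP rise by membrane depolarization. After 60 min dye equilibration with 100 uM RO 20-1724, compounds incubated 30 min before bottom-read fluorescence at 590 nm.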
The depositor's hits bear a star; ? = inconclusive; nt = not tested or not shown; [ ] = another dose, or the depositor's remark. Only some compounds are listed: those with a hit (about 7.4% of all), similar ones and a draw of the others. Unless noted, calls come from the whole dose curve; as a rule, active = well fitted curve in the direction sought with a large enough effect; inconclusive = small, poorly fitted or top-dose-only effect, or another doubt; inactive = no such curve, though single readings can be large; an effect the other way counts as inactive or inconclusive. Potency is the fitted concentration of half-maximal effect.

SMILES	ERK AVP block	Tau fil binding	CRE Fsk mod	TSHR ag	HEK293 cAMP cs
COC(=O)C/C=C\[C@@H](C)[C@@H](/C=N\OC[C@@H](O)COCc1ccco1)OC	9%[11.5 µM]	nt	nt	3%[11.4 µM]	-5%[11.4 µM]
CC(C)CN(CC#N)CC(C)C	?	7%[11.4 µM]	-7%[7.6 µM]	-1%[11.4 µM]	0%[11.4 µM]
COc1cccc(Cn2c(=O)c(-c3cc(F)cc(F)c3)nc3cnc(N4CCNCC4)nc32)c1	?	4µM*	?	1%	11%
CC(C)=CCC/C(C)=C/COc1c2ccoc2cc2oc(=O)ccc12	nt	?	?	?	13µM*
COc1ccccc1CNc1ccc(N2CCCCC2)cc1	16µM*	10µM*	-1%	?	?
CN1CCN(c2ncc3nc(-c4cccc(C#N)c4)c(=O)n(C[C@H]4CCCO4)c3n2)CC1	3%	-19%	10µM*	-7%	-7%
NC(=O)NC(=O)Nc1ccccc1Cl	-7%	4%	?	1%	13%
CC1CCN(c2nc3ccccc3nc2C(C#N)C(=O)NC2CCCCC2)CC1 (configuration not stated)	6%	8%	?	11%	9%
OCC1OC(C#Cc2ccccc2)C=CC1OCc1ccccc1 (configuration not stated)	6%[11.5 µM]	nt	nt	?	?
CCN(CC)[C@@H](C)C(=O)N1c2ccccc2Sc2ccccc21	nt	-7%	-6%	nt	28%
COc1ccc(-c2nnc(CSc3nc4ccccc4c(=O)n3C)o2)cc1OC	?	1%	?	?	25µM*
O=C(Cn1cnc2c(oc3ccccc32)c1=O)N1CCCc2ccccc21	-18%	8%	-9%	2%	0%
C[N+]1(C)CCc2cc(O)c(O)cc2[C@H]1Cc1ccc(O)c(O)c1	-8%[11.5 µM]	3%[11.4 µM]	2%[7.6 µM]	0%[11.4 µM]	-3%[11.4 µM]
Cc1ccc2[nH]c3c(c2c1)CCC3=O	6%	-4%	2%	9%	5%
CN(C)CCSCCO	5%[11.5 µM]	4%[11.4 µM]	3%[7.6 µM]	4%[11.4 µM]	0%[11.4 µM]
CN1CCN(C(=O)c2cc3nc(-c4ccccc4)cc(C(F)(F)F)n3n2)CC1	-28%	25µM*	17%	12%	6%
Cc1ccc2c(c1)N(CC(=O)N1CCN(c3nc4ccccc4s3)CC1)C(=O)C(C)O2 (configuration not stated)	?	4%	1%	?	6.3µM*
O=C(C1CC1)N1CCc2cc(Br)cc(S(=O)(=O)NCC3COc4ccccc4O3)c21 (configuration not stated)	-5%	102%	-11%	?	16µM*
COCCn1c(-c2cc(OC)c(OC)c(OC)c2)nc2nc3ccccc3nc21	9%	0%	?	-2%	0%
O=S(=O)(c1ccc(F)c2ccccc12)N1CCCCC1	25%	2%	-8%	?	32µM*
O=C(CSc1nnc(C2CC2)n1Cc1ccccc1)c1cc2ccccc2o1	-15%	10µM*	?	?	?
Cc1nn(-c2ccccc2)c2nc(-c3ccncc3)cc(C(=O)NCc3ccco3)c12	-15%	32µM*	-8%	?	?
CCNc1oc(-c2cccc3ccccc23)nc1C#N	6%	72%	?	nt	-26%
O=C1C=CC2=C3c4cc(O)c(O)cc4C[C@@]3(O)COC2=C1O	nt	?	?	5%	1%
COCCCN1C(=O)c2[nH]nc(-c3cc(C)cc(C)c3O)c2C1c1ccc(O)c(OC)c1 (configuration not stated)	-22%	12%	10µM*	?	?
C[C@@]12CCC(=O)C=C1CC[C@H]1[C@H]3CC[C@](O)(C(=O)CO)[C@]3(C)CC[C@@H]12	nt	-2%	?	nt	6%
CC(C)=C[C@H]1[C@@H](COC(=O)c2cc3c(cc2Cl)OCO3)C1(C)C	47%[11.5 µM]	-10%[11.4 µM]	-1%[7.6 µM]	5%[11.4 µM]	13%[11.4 µM]
C=C(C)C(=O)OC	15%	10%	-7%	1%	-11%
